D1 agonist – Allosteric Agonists of the Human D1 Dopamine Receptor: qHTS | AID 504660, 2011 | HEK293 T-REx D1 cells, calcium flux, agonist mode | 360,000 compounds, 1% hits | D(1A) dopamine receptor (Homo sapiens), P21728 | activation, % at 2 µM; in the data active = activation above about 30%; also: 0% is about no effect
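Agonism was scored from calcium flux recorded over 180 s (1 read/s) after pintool compound addition, following a 10-cycle baseline. Cells were inducible force-coupled HEK293 TREx D1, plated overnight at 30 C and loaded with no-wash calcium dye.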
DRD3 agonist – qHTS of D3 Dopamine Receptor Agonist: qHTS; 410,000 compounds, 0.58% hits; AID 652048, 2013; max activation, %; D3R DiscoveRx beta-arrestin cells, luminescence, 90 min; in the data active = max activation above about 30%; also: 0% is about no effect
Target sequence (P35462 whole entry, looked up): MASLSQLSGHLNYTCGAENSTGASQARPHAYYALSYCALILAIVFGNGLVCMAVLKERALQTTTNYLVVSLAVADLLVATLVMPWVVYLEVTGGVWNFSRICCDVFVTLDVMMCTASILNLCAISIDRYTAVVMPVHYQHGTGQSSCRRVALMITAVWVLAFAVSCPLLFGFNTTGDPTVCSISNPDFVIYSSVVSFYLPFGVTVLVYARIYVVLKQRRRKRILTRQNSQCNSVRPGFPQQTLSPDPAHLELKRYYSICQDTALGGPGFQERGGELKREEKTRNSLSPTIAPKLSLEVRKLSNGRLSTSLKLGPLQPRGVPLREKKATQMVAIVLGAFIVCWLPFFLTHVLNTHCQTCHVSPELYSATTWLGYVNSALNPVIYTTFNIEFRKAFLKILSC
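Cells at 1500/well, incubated overnight, then treated with pinned compounds (dopamine as control) for 90 min at 37 degrees C. DiscoveRx reagent added for 30 - 60 minutes at room temperature; luminescence read.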
D1 PAM – Potentiators of Human D1 Dopamine Receptor: qHTS | 360,000 compounds, 0.036% hits | AID 504651, 2011 | D(1A) dopamine receptor (Homo sapiens), P21728 | potentiation, % at 10 µM | HEK293 TREx D1 cells, calcium flux, dopamine EC20 potentiation; in the data active = potentiation above about 30%; also: 0% is about no effect
D1 antagonist – Antagonist of Human D 1 Dopamine Receptor: qHTS; D(1A) dopamine receptor (Homo sapiens), P21728; HEK293 TREx D1 cells, calcium flux, dopamine EC80; stronger effect = lower value; activity change, negative = inhibition, % at 10 µM; 360,000 compounds, 3.2% hits; AID 504652, 2011; in the data active = activity change below about -30%; also: % is scaled to controls: 0 for no effect and ±100 for the full control effect
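HEK293 T-REx cells expressing inducible, force-coupled D1 receptor; no-wash Ca dye, 30–90 min RT. Cmpd → 180 s read at 1 Hz → EC80 DA → 180 s read.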
DRD3 antagonist – qHTS of D3 Dopamine Receptor Antagonist: qHTS; D(3) dopamine receptor (Homo sapiens), P35462; D3R cells, DiscoveRx beta-arrestin luminescence, antagonist mode; stronger effect = lower value; max response, negative = inhibition, %; 360,000 compounds, 2.5% hits; in the data active = max response below about -50%; also: % is scaled to controls: 0 for no effect and ±100 for the full control effect
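Cells expressing the human receptor were seeded at 1500 cells/well, incubated overnight at 37 degrees C in 5% CO2, then exposed to library compounds with dopamine controls for 90 minutes at 37 degrees C before luminescent detection.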
An asterisk follows results filed as active; ? = inconclusive; . = no result shown. The list is not random: actives were taken first. Their share in the collection is about 6%.

SMILES	D1 agonist	DRD3 agonist	D1 PAM	D1 antagonist	DRD3 antagonist
CC1CCC(NC(=O)Cn2c3c(c(-c4ccccc4Cl)cc2=O)CCC3)CC1 (configuration not stated)	-1	-12	-3	5	-77*
CCOc1ccc2[nH]c(=O)c(CN(Cc3ccco3)C(=O)c3ccc(Br)cc3)cc2c1	3	1	0	12	81
COc1cc(Cl)c(C)cc1NC(=O)C(OC(=O)CNC(=O)c1ccccc1)c1ccccc1 (configuration not stated)	11	.	-6	-5	.
COc1ccc(OCC(O)CNC(=O)Nc2cc(F)ccc2C)cc1 (configuration not stated)	-1	-20	-7	-41*	-7
CN(c1ccccc1)S(=O)(=O)c1cccc(NC(=O)CCNC(=O)c2ccccc2)c1	0	0	-10	-43*	1
CCOC(=O)c1c(C)[nH]c(C)c1S(=O)(=O)N1CCC(C(=O)NCc2ccc(OC)cc2)CC1	0	-11	0	-11	.
COc1ccc(C(=O)NCC2(N3CCN(C)CC3)CCCCC2)cc1	1	-2	0	11	.
O=C(CSc1n[nH]c(-c2ccc(F)cc2)n1)N1CCN(c2ccc(F)cc2)CC1	0	-22	-2	6	.
CN(CCOc1ccc(Cl)cc1)C(=O)C1CCN(C(=O)c2ccc(F)cc2)CC1	13	9	-12	-33*	35
CC(Oc1ccc(Cl)cc1)C(=O)NNC(=S)NC(=O)c1ccco1 (configuration not stated)	44*	-7	-3	-8	25
O=[N+]([O-])c1cc(C(F)(F)F)ccc1-n1nnc2ccccc21	0	8	1	14	6
Nc1nnc(-c2cc3c(ccc4ccccc43)oc2=O)s1	49*	.	12	-9	.
O=C(Nc1cccc(Br)c1)c1cc(-c2ccc3c(c2)OCCO3)on1	16	-21	-2	-41*	.
CCCOc1ccc(OCCCCNC(C)CC)cc1 (configuration not stated)	3	2	7	-54*	-55*
COc1ccc(CCN2C(=O)C3C4C=CC(C3C2=O)C2C(=O)N(CCc3ccc(OC)c(OC)c3)C(=O)C42)cc1OC (configuration not stated)	4	31*	1	-4	-19
c1csc(C2Nc3cccc4cccc(c34)N2)c1	2	-2	-2	-20	-70*
CCOC(=O)c1[nH]c(C)c(CCC(=O)N2CCN(c3cc(Cl)ccc3C)CC2)c1C	-2	1	-1	2	.
COc1cc2cc(CNc3ccc(C)cc3)c(=O)n(CC(=O)Nc3ccc(F)cc3F)c2cc1OC	7	-7	-2	1	.
COc1ccc(C(=O)N2CCCC(c3ccccc3)C2)cc1 (configuration not stated)	0	-2	1	-12	?
Cc1ccc(S(=O)(=O)c2nnn(-c3ccc(F)c(Cl)c3)c2N)cc1	76*	1	2	-23	.
O=C(Nc1ccc(Cl)c(C(F)(F)F)c1)c1ccco1	-1	-1	-3	-29	-18
CCOC(=O)c1sc(NC(=O)c2cc3nc(-c4ccccc4)cc(C(F)(F)F)n3n2)c(C(=O)OCC)c1C	0	2	-4	-21	.
Cc1ccc(S(=O)(=O)N2CCCN(Cc3nc4ccccc4c(=O)[nH]3)CC2)cc1	4	0	-4	0	0
CN1C2CCC1CC(NC(=O)CSc1ccc(Cl)cc1)C2 (configuration not stated)	3	-1	-3	5	0
COc1ccc(NC(=S)NCc2cccnc2)cc1	1	1	-1	-31*	-2
SMILES	D1 agonist	DRD3 agonist	D1 PAM	D1 antagonist	DRD3 antagonist
Cc1ccc(-n2c(Cc3cccn3C)nnc2SCC(=O)N2CCN(c3ccccc3)CC2)cc1	0	-7	0	14	-79*
COc1ccc2c(c1)CC(C(=O)NCCN1CCN(c3cccc(C)c3C)CC1)CO2 (configuration not stated)	12	47*	-4	-14	.
CCN1CCN(Cc2c(O)ccc3oc(C)c(C(=O)Nc4ccc(OC)cc4)c23)CC1	5	-7	-2	-1	.
CNCCOc1ccc(Cl)c(Cl)c1	14	13	-4	-10	-62*
Cc1ccccc1OCCn1c(=N)n(C(C)C)c2ccccc21	43*	-15	-2	-10	.
COc1ccccc1C(NC(C)=O)c1cc(Cl)c2cccnc2c1O (configuration not stated)	9	3	-2	-2	-54*

From PubChem BioAssay
